Tm shift relative to glycine control data for 59 compounds are collected here from PubChem BioAssay AID1259313 (Sanford-Burnham Center for Chemical Genomics, 2017).

Hit rate of the full screen: of about 340,000 compounds, about 8,500 (2.5%) were called active. The sample as a whole holds a higher share of actives than the screen did. A number with no mark means an inactive call.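 Rule for the calls: active = melting temperature shift of at least 10% of the positive control shift, at one fixed dose; inactive = the rest.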

The assay has as its system Glutamate receptor ionotropic, NMDA 3A (GRIN3A) ligand-binding domain. Nature of the assay: NR3A LBD thermal stabilization by compounds – biophysical, differential scanning fluorimetry, uHTS, primary screen (AID 1259313). To be noted: at 25 µM, active compounds read high, 0% = protein alone, 100% = glycine-bound protein. (In general: DSF heats the sample and reads unfolding from a dye or from intrinsic fluorescence.)
Turning to `O=C(COc1ccccc1)Nc1ccc(F)cc1`, the Tm shift relative to glycine control was -8.63%.
With `C=CCNC(=S)N1CCc2[nH]c3ccccc3c2C1`, the Tm shift relative to glycine control is -15.2%.
Regarding `CCOC(=O)c1c(-c2ccccc2)oc2ccc(OCC(=O)NN)cc12`, the Tm shift relative to glycine control is 0.51%.
In the case of `Cc1nc2nc(SCC(=O)c3ccccc3)[nH]c2cc1Br` it was -9.38%.
`Cc1cccc(NC(=O)C2CCN(C(=O)NC3CCCCC3)CC2)c1`: the Tm shift relative to glycine control is -0.18%.
For `CCOC(=O)c1c(C)[nH]c(C2=NNC(=NC(C)COC)SC2)c1C` (centres undefined), the Tm shift relative to glycine control is -1.92%.
The same measure for `Cc1ccc(Sc2cc(C(=O)c3ccccc3C(=O)O)ccc2[N+](=O)[O-])cc1`: 2.48%; for `CC(C)N(c1ccccc1)c1ncnc(NCCC(=O)O)c1[N+](=O)[O-]`: -4.26%; for `N#Cc1cc([N+](=O)[O-])ccc1NC(=O)COC(=O)c1cnccn1`: 0.45%.
Consider `COc1ccc(-c2nn(-c3ccccc3)cc2C(=O)Nc2nccs2)cc1OC`, for which the Tm shift relative to glycine control is -1.92%.
For the compound `CCOC(=O)N1CCN(C(=O)C(=O)Nc2sc3c(c2C#N)CC(C)(C)OC3)CC1`, the Tm shift relative to glycine control was -1.52%.
Consider `COc1ccc(-c2cc(C(=O)N3CCN(Cc4ccc5c(c4)OCO5)CC3)on2)cc1OC`, for which the Tm shift relative to glycine control was -2.25%.
Take `O=C(CNC(=O)c1ccco1)NNC(=O)c1ccc(Br)cc1`: the Tm shift relative to glycine control is 0.51%.
Turning to `Cc1ccc(CSCC(=O)N(C)CC(=O)Nc2cccc(F)c2)cc1`, the Tm shift relative to glycine control was -1.41%.
As to `Cc1ccccc1-n1c(C)cc(/C=C2\NC(=O)NC2=O)c1C`, the Tm shift relative to glycine control was -2.81%.
Take `COCCCN1C(=O)c2ccc(C(=O)OCC(=O)NCc3ccccc3OC)cc2C1=O`: the Tm shift relative to glycine control was -0.26%.
The same measure for `CCOc1ccc(-c2cc(C(=O)N/N=C/c3ccc(O)cc3)c3ccccc3n2)cc1`: 3.69%; for `COCCn1c(C)cc(C(=O)CSc2nnc(C3CC3)n2C2CC2)c1C`: -0.08%.
With `CS(=O)(=O)Nc1cccc(-c2cn3ccccc3n2)c1`, the Tm shift relative to glycine control was -0.95%.
On to `COc1ccc(S(=O)(=O)N2CCOCC2)cc1NC(=O)c1ccc(OCC(C)C)c(OC)c1`, for which the Tm shift relative to glycine control was 3.09%.
With `Cc1nc2ccccn2c(=O)c1NC(=O)c1cccs1`, the Tm shift relative to glycine control is 2.62%.
`O=C(CN(CC1CCCO1)C(=O)CNS(=O)(=O)c1ccc(Cl)cc1)NCc1ccccc1` (centres undefined): the Tm shift relative to glycine control was 2.76%.
Consider `COC(=O)CN1C(=S)N(c2ccccc2)C(=O)C1CC(=O)Nc1ccc(Cl)cc1` (centres undefined), for which the Tm shift relative to glycine control was 28.7% (active).
As for `S=C(NCCCc1ccccc1)Nc1ccc(Br)cc1`, the Tm shift relative to glycine control is 10.2% (active).
In the case of `OCCNc1nc2ccccc2n1-c1ncnc2sc3c(c12)CCC3`, the Tm shift relative to glycine control was 19.1% (active).
In the case of `O=C(CN1CCN(S(=O)(=O)c2ccc(F)cc2)CC1)Nc1ccccc1F` it was -1.4%; in that of `NC(=O)c1oc2ccccc2c1NC(=O)CS(=O)(=O)c1ccccc1`, -2.6%.
Turning to `CC(C)(Oc1ccc(Cl)cc1)C(=O)OCC(=O)NCCc1ccc(S(N)(=O)=O)cc1`, the Tm shift relative to glycine control was -1.31%.
As for `CC(C)CN(Cc1c(O)ccc2c(=O)c(-c3ccccc3)coc12)CC(C)C`, the Tm shift relative to glycine control is -7.19%.
In the case of `CCOc1ccc2nc(NC(=O)c3cc([N+](=O)[O-])ccc3N3CCOCC3)sc2c1`, the Tm shift relative to glycine control is 17% (active).
Regarding `CCOc1ccccc1Oc1cn[nH]c1-c1ccc(OC)cc1O`, the Tm shift relative to glycine control is -4.92%.
Consider `Cc1ccc(NC(=O)CSc2nc(CSc3ccc(C)cc3)cc(=O)[nH]2)cc1`, for which the Tm shift relative to glycine control was -30.2%.
Regarding `Fc1ccc2nc(Nc3nc4c(s3)CCCC4)sc2c1`, the Tm shift relative to glycine control is -1.71%.
For the compound `O=C(Cn1c(-c2ccc(Cl)cc2)noc1=O)N1CCN(c2ccccc2F)CC1`, the Tm shift relative to glycine control is -0.09%.
In the case of `CNc1nc(=O)n(C2CCCO2)cc1C` (centres undefined) it was -4.19%; in that of `CCOC(=O)c1cc2cc(C)ccc2[nH]1`, 0.1%.
As to `O=C(O)C(c1ccccc1)N1C(=O)/C(=C\c2ccc(-c3cccc(Cl)c3)o2)SC1=S` (centres undefined), the Tm shift relative to glycine control was 27.7% (active).
Turning to `CN1C(=O)c2cccc3c(N)ccc(c23)C1=O`, the Tm shift relative to glycine control was 11.8% (active).
On to `CCOC(=O)c1cc2c(=O)[nH]c(C(Cl)(Cl)Cl)nc2o1`, for which the Tm shift relative to glycine control was 5.2%.
On to `CC(=O)Nc1ccc(C(=O)NNC(=O)CCCCC(=O)NNC(=O)c2ccc(NC(C)=O)cc2)cc1`, for which the Tm shift relative to glycine control is -2.46%.
For the compound `COc1cc(/C=N/O)cc(Br)c1OS(=O)(=O)c1ccc(C)cc1`, the Tm shift relative to glycine control was -0.94%.
On to `CNS(=O)(=O)c1ccc(NC(=O)Nc2ccc3c(c2)OCO3)cc1`, for which the Tm shift relative to glycine control is 11.2% (active).
Consider `C#CCOCCOCCOCCNc1nc(N2CCN(C(=O)CCCCCCCCCCNC(=O)[C@H](CCCCN)n3cc(C)nn3)CC2)nc(N2CCN(C(=O)CCCCCCCCCCNC(=O)[C@H](CO)n3cc(CCCSC)nn3)CC2)n1`, for which the Tm shift relative to glycine control is 24.7% (active).
In the case of `Cc1nn(Cc2ccc(Cl)cc2)c(Cl)c1/C=N/NC(=O)CNc1ccccc1F` it was 16.1% (active); in that of `Cc1ccc2[nH]cc(CCNC(=O)c3ccc([N+](=O)[O-])cc3)c2c1`, 9.11%; in that of `N#C/C(C(=S)Nc1ccccc1)=C1/NN=C(N2CCOCC2)N1c1ccccc1`, 1.45%.
The same measure for `CCOc1cc2[nH]c(=S)n(Cc3ccc(C(=O)N4CCN(C)CC4)cc3)c(=O)c2cc1OCC`: -2.77%; for `COc1ccc(CCNS(=O)(=O)c2cc3c(cc2C)NC(=O)CO3)cc1OC`: 2.97%.
Consider `Cc1cc(C)nc(SCc2cn3c(C)cc(C)nc3n2)n1`, for which the Tm shift relative to glycine control was -0.2%.
The same measure for `O=C(CNC(=O)c1ccc(Br)o1)Nc1ccccc1`: 2.09%.
In the case of `COc1ccc(Cn2c(=S)[nH]c3cc(C(=O)N4CCCCC4)ccc3c2=O)cc1`, the Tm shift relative to glycine control is 0.18%.
As for `O=C(COc1ccc2ccccc2c1)N1CCN(C(=O)c2cccs2)CC1`, the Tm shift relative to glycine control is 0.47%.
In the case of `O=C(N/N=C/c1ccccn1)c1cccc(NC(=O)c2ccc(Cl)cc2)c1`, the Tm shift relative to glycine control is 21.2% (active).
For `NC(=O)CC[C@@H]1NC(=O)[C@H](CO)NC(=O)c2cc([N+](=O)[O-])cc(I)c2NCC[C@@H](C(N)=O)NC1=O`, the Tm shift relative to glycine control is -0.81%.
For `CC(C)(C)NC(=O)CN(Cc1cccs1)C(=O)CNS(=O)(=O)c1ccccc1`, the Tm shift relative to glycine control was -2.34%.
With `CC(C)CNC(=O)COC(=O)c1ccccc1OCC(=O)Nc1ccc(Br)cc1`, the Tm shift relative to glycine control was 0.17%.
In the case of `COc1ccccc1N1CCN(c2ncnc3sc(C)c(-c4ccccc4)c23)CC1`, the Tm shift relative to glycine control was 1.26%.
For the compound `C=CCn1c(C23CC4CC(CC(C4)C2)C3)n[nH]c1=S`, the Tm shift relative to glycine control is 0.44%.
As to `Cc1ccc(-c2nn(-c3ccccc3)cc2C(=O)Nc2cccc(S(=O)(=O)N3CCOCC3)c2)cc1`, the Tm shift relative to glycine control was 10.7% (active).
